# Measured values: PubChem BioAssay (Tox21)
# Active and inactive are the calls of the source. The call rests on the fitted dose curve.
# Experiment: G protein-coupled receptor (GPCR) small molecule agonists, calcium flux assay: HEK293 wild type cell line counter screen (AID 1920065)
# Conditions: HEK293 WT calcium flux, fluorescence, agonist mode; series mostly up to 57.6 µM; activation: at the top concentration
# Excerpt: U.S. Tox21 Program National Center for Advancing Translational Sciences [NCATS] Division of Preclinical Innovation [DPI] U.S. Environmental Protection Agency [EPA] National Institutes of Environmental Health Sciences [NIEHS] National Toxicology Program [NTP] U.S. Food and Drug Administration [FDA] Assay overview: The increased intracellular calcium release that occurred upon G protein-coupled receptor (GPCR) activation led to the frequent use of calcium flux assays to detect GPCR activation. For the purpose of studying and screening compounds that may activate GPCR, receptor-overexpressing models were typically generated using Hek293 wild-type (WT) cells. In order to eliminate the compounds that may have induced calcium release for non-specific activation, a counter-assay utilizing calcium flux on Hek293 WT cells was performed. The data were formulated in order to serve as a control for any calcium flux detection utilizing Hek293 cells with either GPCR overexpression or gene modification. The procurement of Hek293 WT cells from ATCC. Fluorescence intensity can be utilized to determine the activation of the compound in a calcium flux assay. As a counter control, this cell line was utilized to screen the Tox21 10K compound library.
# Assay Protocol Summary: Hek293 cells were dispensed at 1500cells/4uL/well in 1536-well black wall/clear bottom plates using a multidrop dispenser. After the assay plates were incubated at a 37 C/5% CO2 incubator for 18 hours, 4 uL of Calcium Dye Solution was added to each well. The plates were incubated at 37 C for 1 hour. For agonist mode, 23 nL of compounds dissolved in DMSO, positive control (ATP) or DMSO only was transferred to the assay plate by a pin tool station. The fluorescence intensity in the plates was measured using FDSS 7000EX kinetic plate reader with a filter set of Ex/Em=480/540 for 3 min at 1 sec intervals. Each test compound was measured at 15 concentrations and in triplicates.
# On the % scale 0 is the no-effect control and ±100 the full control effect.
row,Structure (SMILES),activation
1,COc1ccc(C2C(=O)c3ccccc3C2=O)cc1,-0.455% [at 26.5 µM] (inactive)
2,O=C(O)Cc1ccc(-c2ccccc2)cc1,0.563% [at 26.5 µM] (inactive)
3,C=C[C@@H](C)CCC=C(C)C,0.492% (inactive)
4,O=C(CCCl)NCCc1ccccc1,0.364% [at 26.5 µM] (inactive)
5,CCCCCCCCOC(C)=O,-0.444% (inactive)
6,CC1=C(/C=C/C(C)=C/C=C/C(C)=C\C(=O)O)C(C)(C)CCC1,-0.066% (inactive)
7,CCCCCCCCCCCBr,0.246% [at 26.5 µM] (inactive)
8,CCCC(=O)OC(=O)CCC,1.02% (inactive)
9,CC1c2ccccc2CN1NC(=O)c1ccc(Cl)c(S(N)(=O)=O)c1 (stereo not given),-1.51% [at 26.5 µM] (inactive)
10,CC(C)=CCC1C(=O)N(c2ccccc2)N(c2ccccc2)C1=O,0.229% [at 26.5 µM] (inactive)
11,CCCCOc1ccc(C(=O)CCN2CCCCC2)cc1,1.39% [at 26.5 µM] (inactive)
12,CC/C=C\CCOC(=O)c1ccccc1,-0.132% (inactive)
13,C[N+]1(C)CCC(=C(c2ccccc2)c2ccccc2)CC1,-0.23% [at 26.5 µM] (inactive)
14,Cc1ccccc1C#N,0.759% (inactive)
15,NCC(=O)CCC(=O)O,-0.0807% [at 26.5 µM] (inactive)
16,Cc1cc(O)c(C(C)(C)C)cc1C(C)(C)C,-1.1% (inactive)
17,O=NN(CCCl)C(=O)NC1CCCCC1,-0.0739% [at 26.5 µM] (inactive)
18,CCC(C=O)CC,0.0343% (inactive)
19,C=CCn1c(=O)n(CC=C)c(=O)n(CC=C)c1=O,-0.156% (inactive)
20,Cc1c(Cl)cccc1[N+](=O)[O-],-0.182% (inactive)

row,Structure (SMILES),activation
1,O=C(CCCCCCCCc1cccnc1)N1CCC(C=C(c2ccccc2)c2ccccc2)CC1,-0.106% (inactive)
2,CSc1cnc(C)cn1,1.8% [at 150 µM] (inactive)
3,C[N+]12CCC(CC1)C(OC(=O)C(O)(c1ccccc1)c1ccccc1)C2 (stereo not given),0.937% [at 26.5 µM] (inactive)
4,Nc1ccc(S(=O)(=O)Nc2ccnn2-c2ccccc2)cc1,0.406% [at 11.8 µM] (inactive)
5,C/C(=C(\CCOP(=O)(O)O)SC(=O)c1ccccc1)N(C=O)Cc1cnc(C)nc1N,-0.0907% [at 5.23 µM] (inactive)
6,Cc1ccccc1N1CCN(CCc2nnc3n2CCCC3)CC1,-1.36% [at 26.5 µM] (inactive)
7,Cn1nnc2c(C(N)=O)ncn2c1=O,1.16% [at 26.5 µM] (inactive)
8,CCc1nn(C2CCCCC2)c2cc(C3(C#N)CCC(C(=O)O)CC3)ccc12 (stereo not given),-2.04% (inactive)
9,CCCCCCC(CO)CCCC (stereo not given),-0.257% (inactive)
10,CCOC(=O)C(=O)OCC,-1.48% (inactive)
11,CN1Cc2cc(C(=O)N3CCC(C4CCNCC4)CC3)ccc2N[C@@H](CC(=O)O)C1=O,-0.514% [at 26.5 µM] (inactive)
12,CCCSS/C(CCO)=C(\C)N(C=O)Cc1cnc(C)nc1N,3.81% [at 26.5 µM] (inactive)
13,CC(C)C(=O)OCc1ccccc1,-0.0404% (inactive)
14,CCn1cc(C(=O)O)c(=O)c2cc(F)c(N3CCNC(C)C3)c(F)c21 (stereo not given),0.284% [at 26.5 µM] (inactive)
15,Oc1ccc2c(c1)CCC2,-1.39% (inactive)
16,Cc1cccc(N(C)C(=S)Oc2ccc3c(c2)CCC3)c1,-0.058% [at 26.5 µM] (inactive)
17,CCCC(C)C(=O)OCC (stereo not given),-0.203% (inactive)
18,CN1C[C@H](C(=O)N[C@]2(C)O[C@@]3(O)[C@@H]4CCCN4C(=O)[C@H](Cc4ccccc4)N3C2=O)C[C@@H]2c3cccc4[nH]cc(c34)C[C@H]21,-0.0813% [at 26.5 µM] (inactive)
19,CCc1ccc(C(=O)C(C)CN2CCCCC2)cc1 (stereo not given),0.327% [at 26.5 µM] (inactive)
20,Nc1ccc(S(=O)(=O)Nc2ccccc2)cc1,-0.0899% [at 26.5 µM] (inactive)
